How the values were obtained:
Assay in all cases: DAPPL (digital affinity profiling via proximity ligation, sequencing); 10 mM Tris-HCl pH 7.5, 50 mM NaCl, 1 mM DTT, 4% glycerol, room temperature, 30 min; GST-TFs on glutathione beads, 16-mer random dsDNA library, 0.1% formaldehyde crosslink after washing; high values mean tight binding
Settings in all cases: protein: recombinant; tags: N-terminal GST; dsDNA, one strand shown
FLI1 = molecular target: T1, FLI1 (Homo sapiens, UniProt Q01543 1-452)
T1 sequence: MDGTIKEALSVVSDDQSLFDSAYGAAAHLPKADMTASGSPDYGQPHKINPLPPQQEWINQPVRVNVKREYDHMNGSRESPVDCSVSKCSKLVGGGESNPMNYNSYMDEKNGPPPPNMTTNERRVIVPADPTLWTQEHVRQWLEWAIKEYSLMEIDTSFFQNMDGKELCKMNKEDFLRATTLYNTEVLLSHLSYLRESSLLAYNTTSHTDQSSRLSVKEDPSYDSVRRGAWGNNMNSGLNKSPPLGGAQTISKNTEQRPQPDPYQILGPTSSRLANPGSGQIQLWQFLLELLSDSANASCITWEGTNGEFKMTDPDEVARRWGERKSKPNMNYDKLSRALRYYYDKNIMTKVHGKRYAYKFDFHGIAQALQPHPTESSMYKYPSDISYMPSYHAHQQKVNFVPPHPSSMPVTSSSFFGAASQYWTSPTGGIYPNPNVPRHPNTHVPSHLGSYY
In short: (§1)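 A tag-only sample was pooled with DNA-barcoded human transcription factors that had been expressed in yeast as GST fusions and captured on glutathione beads. The pools were incubated for 30 min at room temperature with 200 nmole of a random double-stranded 16-mer DNA library in Tris/NaCl/DTT/glycerol buffer, then washed, crosslinked with 0.1% formaldehyde, proximity-ligated (BsaI/T4 ligase, 1 h, 37 °C), PCR-amplified and sequenced on an Illumina NextSeq500. Binding signal is each hexamer's read frequency for a factor divided by its frequency for the tag-only sample.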

ELK1 = molecular target: T2, ELK1 (Homo sapiens, UniProt P19419 1-428)
T2 sequence: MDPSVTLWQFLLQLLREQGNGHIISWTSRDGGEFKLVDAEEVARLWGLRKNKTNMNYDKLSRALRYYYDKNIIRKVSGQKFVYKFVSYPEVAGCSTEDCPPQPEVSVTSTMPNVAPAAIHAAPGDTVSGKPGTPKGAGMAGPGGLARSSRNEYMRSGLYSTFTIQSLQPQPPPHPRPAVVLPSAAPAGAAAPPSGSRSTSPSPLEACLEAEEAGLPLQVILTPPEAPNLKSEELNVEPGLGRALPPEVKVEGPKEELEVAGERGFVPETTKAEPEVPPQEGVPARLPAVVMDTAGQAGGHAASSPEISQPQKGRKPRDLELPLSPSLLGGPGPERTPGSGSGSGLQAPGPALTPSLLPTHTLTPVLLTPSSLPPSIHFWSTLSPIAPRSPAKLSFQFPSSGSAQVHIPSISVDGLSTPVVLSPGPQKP
In short: as §1

GABPA = molecular target: T3, GABPA (Homo sapiens, UniProt Q06546 1-454)
T3 sequence: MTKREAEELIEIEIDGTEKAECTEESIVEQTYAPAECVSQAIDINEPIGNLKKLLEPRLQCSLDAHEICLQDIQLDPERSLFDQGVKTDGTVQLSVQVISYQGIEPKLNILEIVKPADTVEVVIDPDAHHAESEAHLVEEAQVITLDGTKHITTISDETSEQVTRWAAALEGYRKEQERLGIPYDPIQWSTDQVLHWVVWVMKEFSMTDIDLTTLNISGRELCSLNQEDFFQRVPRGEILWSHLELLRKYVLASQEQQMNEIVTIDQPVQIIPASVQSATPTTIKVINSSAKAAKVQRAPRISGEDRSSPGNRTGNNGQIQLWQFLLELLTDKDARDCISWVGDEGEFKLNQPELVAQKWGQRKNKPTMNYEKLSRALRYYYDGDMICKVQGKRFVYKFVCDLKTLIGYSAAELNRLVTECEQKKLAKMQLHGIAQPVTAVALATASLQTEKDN
In short: as §1

ERG = molecular target: T4, ERG (Homo sapiens, UniProt P11308 1-479)
T4 sequence: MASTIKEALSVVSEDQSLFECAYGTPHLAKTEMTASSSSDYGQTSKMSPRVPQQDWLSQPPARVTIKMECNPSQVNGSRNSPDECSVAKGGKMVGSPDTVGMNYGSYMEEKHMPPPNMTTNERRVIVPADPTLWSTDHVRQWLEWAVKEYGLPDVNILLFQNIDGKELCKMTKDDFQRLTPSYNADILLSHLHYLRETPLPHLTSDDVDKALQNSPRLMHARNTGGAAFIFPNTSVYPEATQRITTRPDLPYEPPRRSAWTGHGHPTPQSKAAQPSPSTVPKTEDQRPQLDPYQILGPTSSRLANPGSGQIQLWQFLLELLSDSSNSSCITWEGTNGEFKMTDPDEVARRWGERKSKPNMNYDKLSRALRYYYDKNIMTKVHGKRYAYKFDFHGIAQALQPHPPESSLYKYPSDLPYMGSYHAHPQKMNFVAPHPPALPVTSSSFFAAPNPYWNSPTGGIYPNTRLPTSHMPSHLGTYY
In short: as §1

ELF1 = ELF1 (Homo sapiens, UniProt P32519 1-619)
In short: as §1

EHF = molecular target: T5, EHF (Homo sapiens, UniProt Q9NZC4 1-300)
T5 sequence: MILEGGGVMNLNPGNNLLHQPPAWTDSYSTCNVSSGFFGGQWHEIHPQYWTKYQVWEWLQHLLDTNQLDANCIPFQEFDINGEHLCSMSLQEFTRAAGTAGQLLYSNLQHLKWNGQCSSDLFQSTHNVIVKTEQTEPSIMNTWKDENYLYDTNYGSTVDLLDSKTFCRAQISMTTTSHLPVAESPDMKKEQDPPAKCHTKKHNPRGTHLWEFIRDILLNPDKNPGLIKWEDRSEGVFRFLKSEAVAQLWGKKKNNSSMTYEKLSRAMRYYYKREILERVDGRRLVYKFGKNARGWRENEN
In short: as §1

SPI1 = SPI1 (Homo sapiens, UniProt P17947 1-270)
In short: as §1

SPIB = SPIB (Homo sapiens, UniProt Q01892 1-262)
In short: as §1

ELK3 = molecular target: T6, ELK3 (Homo sapiens, UniProt P41970 1-407)
T6 sequence: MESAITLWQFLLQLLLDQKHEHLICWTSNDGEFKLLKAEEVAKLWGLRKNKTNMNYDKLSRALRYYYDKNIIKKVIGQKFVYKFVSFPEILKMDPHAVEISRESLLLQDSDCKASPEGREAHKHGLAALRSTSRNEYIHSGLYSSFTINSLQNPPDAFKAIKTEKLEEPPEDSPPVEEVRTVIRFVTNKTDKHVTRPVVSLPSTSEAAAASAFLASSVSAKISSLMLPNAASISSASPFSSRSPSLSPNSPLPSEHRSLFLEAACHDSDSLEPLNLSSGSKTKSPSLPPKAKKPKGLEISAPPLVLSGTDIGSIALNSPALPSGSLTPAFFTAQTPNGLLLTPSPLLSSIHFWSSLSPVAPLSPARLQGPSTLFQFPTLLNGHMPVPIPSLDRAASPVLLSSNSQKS
In short: as §1

Sequence of SPIB (Q01892 whole entry): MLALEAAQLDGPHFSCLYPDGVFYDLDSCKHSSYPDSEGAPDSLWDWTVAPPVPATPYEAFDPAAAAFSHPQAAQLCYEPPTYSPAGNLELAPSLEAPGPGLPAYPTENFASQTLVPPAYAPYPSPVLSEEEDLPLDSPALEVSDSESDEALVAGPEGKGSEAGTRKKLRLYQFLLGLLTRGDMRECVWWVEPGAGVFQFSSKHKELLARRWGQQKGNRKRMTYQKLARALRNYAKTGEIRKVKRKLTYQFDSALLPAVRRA
Sequence of ELF1 (P32519 whole entry): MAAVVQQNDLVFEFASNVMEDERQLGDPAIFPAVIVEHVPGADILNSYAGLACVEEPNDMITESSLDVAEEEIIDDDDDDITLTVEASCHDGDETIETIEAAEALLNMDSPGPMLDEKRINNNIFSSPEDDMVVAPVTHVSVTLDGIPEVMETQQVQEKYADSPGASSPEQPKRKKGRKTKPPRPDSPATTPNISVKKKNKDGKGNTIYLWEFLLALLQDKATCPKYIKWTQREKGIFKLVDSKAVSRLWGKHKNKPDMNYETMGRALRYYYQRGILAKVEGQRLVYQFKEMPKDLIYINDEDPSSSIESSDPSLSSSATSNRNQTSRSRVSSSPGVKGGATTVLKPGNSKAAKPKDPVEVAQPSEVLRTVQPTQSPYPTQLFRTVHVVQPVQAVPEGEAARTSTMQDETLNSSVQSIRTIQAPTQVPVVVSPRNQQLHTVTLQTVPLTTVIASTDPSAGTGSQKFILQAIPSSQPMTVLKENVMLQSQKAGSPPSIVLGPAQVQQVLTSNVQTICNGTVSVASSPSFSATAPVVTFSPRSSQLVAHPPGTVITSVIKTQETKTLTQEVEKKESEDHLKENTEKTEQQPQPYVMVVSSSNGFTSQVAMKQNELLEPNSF

Sequence	binding signal (FLI1)	binding signal (ELK1)	binding signal (GABPA)	binding signal (ERG)	binding signal (ELF1)	binding signal (EHF)	binding signal (SPI1)	binding signal (SPIB)	binding signal (ELK3)
AGCATT	1.12 fold enrichment (6-mer frequency, TF over GST control)	1.13 fold enrichment (6-mer frequency, TF over GST control)	1.11 fold enrichment (6-mer frequency, TF over GST control)	1.09 fold enrichment (6-mer frequency, TF over GST control)	1.1 fold enrichment (6-mer frequency, TF over GST control)	1.08 fold enrichment (6-mer frequency, TF over GST control)	1.03 fold enrichment (6-mer frequency, TF over GST control)	1.05 fold enrichment (6-mer frequency, TF over GST control)	1.07 fold enrichment (6-mer frequency, TF over GST control)
ACCTTG	1.27 fold enrichment (6-mer frequency, TF over GST control)	1.37 fold enrichment (6-mer frequency, TF over GST control)	1.24 fold enrichment (6-mer frequency, TF over GST control)	1.1 fold enrichment (6-mer frequency, TF over GST control)	1.21 fold enrichment (6-mer frequency, TF over GST control)	1.3 fold enrichment (6-mer frequency, TF over GST control)	1.17 fold enrichment (6-mer frequency, TF over GST control)	1.18 fold enrichment (6-mer frequency, TF over GST control)	1.38 fold enrichment (6-mer frequency, TF over GST control)
TACAGG	1.32 fold enrichment (6-mer frequency, TF over GST control)	1.16 fold enrichment (6-mer frequency, TF over GST control)	1.21 fold enrichment (6-mer frequency, TF over GST control)	1.22 fold enrichment (6-mer frequency, TF over GST control)	1.13 fold enrichment (6-mer frequency, TF over GST control)	1.17 fold enrichment (6-mer frequency, TF over GST control)	1.12 fold enrichment (6-mer frequency, TF over GST control)	1.2 fold enrichment (6-mer frequency, TF over GST control)	1.03 fold enrichment (6-mer frequency, TF over GST control)
ACACAT	1.34 fold enrichment (6-mer frequency, TF over GST control)	1.25 fold enrichment (6-mer frequency, TF over GST control)	1.17 fold enrichment (6-mer frequency, TF over GST control)	1.31 fold enrichment (6-mer frequency, TF over GST control)	1.25 fold enrichment (6-mer frequency, TF over GST control)	1.35 fold enrichment (6-mer frequency, TF over GST control)	1.21 fold enrichment (6-mer frequency, TF over GST control)	1.21 fold enrichment (6-mer frequency, TF over GST control)	1.32 fold enrichment (6-mer frequency, TF over GST control)

From publication PMC7862700, “An all-to-all approach to the identification of sequence-specific readers for epigenetic DNA modifications on cytosine”
